An excerpt weighted towards active compounds, which were near 0.4% of everything screened.
Rac1 wt modul: modulators of human Rac1 wildtype GTP binding. GST-Rac1 beads, fluorescent GTP binding, flow cytometry; actives lie on both sides; 0 = cold GTP competed, 100 = untreated. actives 0.27% (n = 190,000). GTP binding activity (% of control), % at 10 µM;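 active = GTP binding activity at least 20 points away from the 100% control level, either lower or higher; inconclusive = compound flagged as likely green fluorescent, judged across all proteins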
Cdc42 wt GTP: changes GTP binding to wildtype human Cdc42 | AID 761 | actives 0.2% (n = 190,000) | GST-Cdc42 beads, Bodipy-GTP binding, flow cytometry; actives lie on both sides | percent activity (GTP binding), % at 10 µM;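 active = percent activity GTP binding at least 20 points away from the 100% baseline, either down as inhibitor or up as activator; inconclusive = compound flagged as likely green fluorescent from well-wide comparison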;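 note: median bead fluorescence of bound Bodipy-FL-GTP at 100 nM; 0% = excess unlabeled GTP control and 100% = no compound control; below 100% means less GTP binding so inhibitor and above means activator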
Target sequence (P60953 whole entry, looked up): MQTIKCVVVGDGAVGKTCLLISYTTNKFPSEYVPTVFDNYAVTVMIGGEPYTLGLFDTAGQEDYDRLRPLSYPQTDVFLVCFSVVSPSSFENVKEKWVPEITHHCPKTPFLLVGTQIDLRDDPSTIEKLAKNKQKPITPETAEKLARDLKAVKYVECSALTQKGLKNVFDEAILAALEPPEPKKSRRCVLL
Rac1 mut GTP: alters GTP binding to activated mutant human Rac1. GST-Rac1 activated beads, fluorescent GTP binding, flow cytometry; actives lie on both sides; 100% means binding = to untreated wells. P63000. actives 0.11% (n = 190,000). percent activity (GTP binding), % at 10 µM;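 active = GTP binding at least 20 percentage points away from the 100% baseline, in either direction, so actives lie on both sides; inconclusive = Compound likely fluorescent itself, or too few beads counted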
HRas wt GTP bind: modulators of GTP binding to human HRas wildtype; GST-Ras wt beads, Bodipy-FL-GTP binding, flow cytometry; actives lie on both sides; P01112; GTP binding activity, % at 10 µM; actives 0.14% (n = 190,000);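 active = GTP binding activity at least 20% away from the 100% baseline, either lowered as inhibitor or raised as activator; inconclusive = flagged as likely green fluorescent, judged across all proteins in the well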;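 note: 0% = unlabeled GTP competition control and 100% = no-compound control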
Target sequence (P01112 whole entry, looked up): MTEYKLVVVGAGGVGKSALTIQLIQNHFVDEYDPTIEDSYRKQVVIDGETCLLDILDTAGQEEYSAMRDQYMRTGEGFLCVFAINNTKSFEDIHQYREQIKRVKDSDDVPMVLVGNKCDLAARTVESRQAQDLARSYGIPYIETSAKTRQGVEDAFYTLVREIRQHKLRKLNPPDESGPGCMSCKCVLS
Rab2A wt mod: changes GTP binding to wildtype dog Rab2A, up or down | P61105 | GST-Rab2 wt beads, Bodipy-GTP binding, flow cytometry | GTP binding activity, % at 10 µM | actives 0.19% (n = 190,000);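 active = GTP binding activity at least 20 points away from 100%, either lowered or raised; inconclusive = signal likely due to the compound's own green fluorescence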;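 note: 0% = beads with excess unlabeled GTP and 100% = no-compound control corrected for plate trend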
Rab7 wt modul: alters GTP binding to wildtype dog Rab7; GST-Rab7 beads, fluorescent GTP binding, flow cytometry; actives lie on both sides; untreated = 100%, excess cold GTP = 0%; GTP binding activity (percent of control), % at 10 µM; actives 0.055% (n = 190,000);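 active = fluorescent GTP binding to Rab7 beads changed by at least 20 points from the 100% baseline, either direction, mostly lower; inconclusive = compound itself probably fluorescent, or too few beads counted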;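 note: median green fluorescence of bound Bodipy-FL-GTP per Rab7 bead population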
An asterisk follows results filed as active; u = inconclusive; x = not tested or not shown; [ ] = remark or other dose.

SMILES	Rac1 wt modul	Cdc42 wt GTP	Rac1 mut GTP	HRas wt GTP bind	Rab2A wt mod	Rab7 wt modul
O=C(COC(=O)CNC(=O)c1ccccc1)Nc1ccc(F)c([N+](=O)[O-])c1	98	99	95	99	100	105
O=C1CCC(CCC(=O)N2CCCC(C(=O)c3cccc(C(F)(F)F)c3)C2)=NN1 (stereo unspecified)	99	94	96	96	96	99
O=C(COc1ccccc1)N/N=C/c1ccc2c(c1)OCO2	91	89	87	88	86	93
CC(C)C(NCc1c(Cl)cccc1Cl)C(=O)O (stereo unspecified)	124*[activator]	118	114	114	115	112
O=S1(=O)N=C(N=Nc2c(O)[nH]c3ccccc23)c2ccccc21	77*	80	87	87	82	96
CC(C)c1nc2oc3c(=O)[nH]cnc3c2c2c1CCC2	79*	70*	82	74*	73*	81
COCCCn1cc(C(=O)c2cc(OC)ccc2OCC(=O)Nc2cc(C)on2)cc(C#N)c1=O	106	98	97	102	99	104
Cc1cc(=O)[nH]c2ccccc12	107	108	101	107	105	107
C(=N\Nc1nn2cnnc2c2ccccc12)/c1ccco1	88	77*	89	75*	72*	87
O=C(COC(=O)c1ccc2c(c1)C(=O)N(c1cccc3ncccc13)C2=O)c1ccc(Cl)cc1	82	89	86	90	83	90
O=C(c1ccc(F)cc1)N1CCCCC(S(=O)(=O)c2ccccc2)C1=O (stereo unspecified)	109	104	100	101	101	100
O=C(Nc1cccc(S(=O)(=O)N2CCCC2)c1)c1ccc2c(c1)OCO2	90	99	94	92	90	92
COCCNC(=O)c1cnn2c(C(F)F)cc(-c3ccccc3)nc12	79*	83	88	90	87	98
NC(=O)N=Nc1c(O)[nH]c2c(Br)cc(Br)cc12	69*	75*	87	78*	75*	83
COc1ccc(C2=Nn3c(nnc3-c3ccccc3)SC2)cc1OC	78*	80	90	80	82	93
CN1CCS/C1=C/C=C1/SC(=S)N(Cc2ccccc2)C1=O	97	95	98	97	99	100
Cc1ccc(NCC(=O)c2ccccc2)cc1Cl	91	93	92	78*	88	82
COc1ccc(CNc2nc3c(c(=O)n(Cc4ccc(Br)cc4)c(=O)n3C)n2C)cc1	80	83	79*	90	87	92
CC1CCC(NC(=O)C2c3ccccc3C(=O)N2Cc2cccs2)CC1 (stereo unspecified)	99	101	97	96	98	97
Cc1ccc(NC(=O)COC(=O)CSC(=S)N2CCOCC2)cc1	95	93	94	96	95	104
CCn1cc([N+](=O)[O-])c(C(=O)Nc2nc3ccc(OC)cc3s2)n1	95	92	92	90	92	93
CCN(CC)S(=O)(=O)c1ccc2c(c1)c(=O)c(C(=O)N1CCc3ccccc3C1)cn2C	132*[activator]	115	109	119	118	116
Cc1ccccc1C(=O)NNC(=O)c1cc(N)cc([N+](=O)[O-])c1	104	97	99	100	97	99
CCNC(=O)COC(=O)COc1ccc(Cl)cc1C	105	102	100	101	102	98
Cc1sc2nc3ccc(NCc4ccco4)nn3c(=O)c2c1C	22*	28*	30*	34*	27*	18*
SMILES	Rac1 wt modul	Cdc42 wt GTP	Rac1 mut GTP	HRas wt GTP bind	Rab2A wt mod	Rab7 wt modul
CN1C(=O)N(C)c2ccc(C=O)c3cccc1c23	77*	84	86	86	82	89
COCCn1c(N)c(C(=O)Nc2sc3c(c2C(=O)OC)CCCC3)c2nc3ccccc3nc21	77*	63*	80	63*	69*	84
CC1(C)Cc2c(sc(NC(=S)NC(=O)c3ccccc3)c2C(=O)O)CO1	70*	x	63*	67*	69*	x
CC(=O)OC(C(=O)NC1CCCCC1)c1ccc(Cl)c(Cl)c1 (stereo unspecified)	29*	35*	31*	35*	33*	22*
CCCCn1c(O)c(/C=C/C=C/C=Nc2ccccc2)sc1=S	84	85	78*	83	88	93
Cc1nn(-c2ccccc2)c(Oc2ccccc2)c1C=O	105	104	100	100	100	104
COc1ccccc1CN1CCNC(=O)C1CC(=O)NCCOc1cccnc1 (stereo unspecified)	100	100	98	101	102	108
S=c1[nH]nc(-c2ccco2)n1-c1ccc(Cl)cc1	82	82	78*	81	82	82
Cc1ccc(CNC(=O)C2CN(S(C)(=O)=O)c3cc(Cl)ccc3O2)cc1 (stereo unspecified)	96	96	94	98	96	100
O=C(C1CCCO1)N1CCN(C(=S)Nc2ccccc2C(F)(F)F)CC1 (stereo unspecified)	109	108	104	117	125*[activator]	108
O=C(Nc1cccc(Cl)c1)N1CCN(c2ncccn2)CC1	125*[activator]	114	104	109	111	108
COC(=O)c1ccc(/C=N/Nc2nc(-c3ccc(Cl)cc3Cl)cs2)cc1	130*[activator]	127*[activator]	119	121*[activator]	123*[activator]	124*[activator]
COc1ccc(C)cc1NC(=O)COC(C)=O	137*[activator]	120*[activator]	107	105	108	103
CC1(C)Cc2c(sc(NC(=O)c3ccc(Br)o3)c2C#N)CO1	167*[activator]	148*[activator]	118	104	112	99
Cc1ccc2ncccc2c1NC(=S)NC(=O)c1ccccc1	94	89	90	94	95	102
CNC(=S)NNS(=O)(=O)c1ccc(OC)cc1OC	100	97	95	98	98	99
Cc1ccc(-n2[nH]c(C)c(C=Nc3ccc(Br)cn3)c2=O)cc1	101	100	95	98	97	105
O=C(CCCCCN1C(=O)c2ccccc2C1=O)Oc1ccc2c3c(c(=O)oc2c1)CCC3	96	95	98	95	97	98
O=C(Cc1ccc(Nc2nc(=S)[nH]c3ccccc23)cc1)NC1CCCCC1	57*	65*	76*	68*	66*	82
Cc1nn(C(C)C(=O)NCC2CCCO2)c(C)c1[N+](=O)[O-] (stereo unspecified)	100	98	95	97	97	104
